Test results reported in PubChem BioAssay (NCI).
About 83,000 compounds went through this panel and 20% of them were active in at least one assay; those are over-represented in the sample as a whole.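 Method: cells in 96-well plates; compound added at one concentration; 48 h incubation; percent growth measured; values under 10 scored active.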 A number with no mark means an inactive call. The source made the active and inactive calls.

The molecules below were run on SN12C renal (assay: NCI-60 one-dose screen, 48 h (100 = growth as untreated, 0 = no growth, -100 = all killed)). Conditions: 10 µM unless noted.
Description: Growth inhibition of the SN12C human tumor cell line is measured as a screen for anti-cancer activity. Cells are grown in 96 well plates and exposed to the test compound for 48 hours. Compounds are tested at a single concentration, which is 10^-5 M for most compounds. The reported endpoint is percent growth (GI% or GIPRCNT), where numbers from 0 - 100% represent growth inhibition, and numbers from -100% - 0 represent cell death. For example, a value of 40 represents 60% growth inhibition. A value of 0 means no net growth occurred over the course of the experiment. A value of -40 indicates 40% of cells at the beginning of the experiment died by the end of the experiment. A value of -100 means all cells are dead at the end of the experiment.
NCI-60 Human Tumor Cell Lines Screen was performed using the standard one-dose NCI protocol, which is described in more detail at https://dtp.cancer.gov/discovery_development/nci-60/default.htm.
Compounds with GIPRCNT values below 10 were considered active. Activity score was based on GIPRCNT using the following formula: […]
Score is 0 for GIPRCNT values of 100 or above, 50 for GIPRCNT values of 0, and 100 for GIPRCNT values of -100.
Molecule `O=CN1N=C(c2ccccc2)CC1c1sc(N(CCCl)CCCl)nc1Cl` (stereo not given) has a growth of 96.1%. `FC(F)=C(F)c1ccccc1` showed a growth of 112%. With `Oc1ccc(Br)cc1CN1CCN(Cc2ccc(Cl)cc2)CC1` the growth was 89.6%. Work on `CCN(CC)c1ccc(C=C2C(=O)NC(=S)NC2=O)cc1` yielded a growth of 91.8%. `Cc1ccc(C(=O)C2CN(C)CCC2(O)c2ccc(C)cc2)cc1` (stereo not given) was tested, and the growth was 107%. In the case of `CCCCCCCCCCCCOc1ccc(C(=O)Oc2ccc(CSP3(=O)OCC4OC(n5cnc6c(N)ncnc65)C(F)C4OP(=O)(O)OCC4OC(n5ccc(=O)[nH]c5=O)C(F)C4O3)cc2)cc1` (stereo not given), the growth is reported as 109%. `C=CCC1(CC)C(=O)NC(=S)NC1=O` gave a growth of 93.4%. `CCC(CO)NC1CCCCC1` (stereo not given) was tested, and the growth was 75.8%. `CCOCC1(CCc2ccccc2)C(=O)NC(=S)NC1=O` showed a growth of 100%. Molecule `c1cnc2c(c1)ccc1ncccc12` has a growth of 95.3%. In the case of `C[CH2][Pb]([CH2]C)([CH2]C)[O]C(=O)c1ccc(N)cc1`, the growth is reported as 77.2%. For `CC(=O)C1C(=O)N(C)C(=O)N(C)C1=O`, the growth was 104%. In the case of `CNC(C)Cc1ccccc1` (stereo not given) (tested in a mixture with another compound), the growth is reported as 104%. With `N#C[Se]CCN1C(=O)C2C(C1=O)[C@H]1C=C[C@@H]2S1` (stereo not given in full) the growth was -18.8% (active). For `NC(=O)SCC(=O)Nc1ccc([As](=O)(O)O)cc1`, the growth was 89.8%. Work on `COc1cc(/C=C\c2cc(OC)c(OC)c(OC)c2)cc(N/C=C\C(=O)c2ccc(OC(F)(F)F)cc2)c1OC` yielded a growth of 36.5%. Molecule `CC(=O)Nc1ccc(C=C2C(=O)NC(=O)NC2=O)cc1` has a growth of 103%. For `N#[N+]c1cnc([O-])[nH]c1=O`, the growth was 84.9%. `CSc1ccccc1NP1(=O)OCC(C)([N+](=O)[O-])CO1` (stereo not given) was tested, and the growth was 98%. For `CCC(C)(C)O`, the growth was 98.8%. With `COc1cc(C2(C#N)CCN(C)CC2)cc(OC)c1OC` the growth was 103%. In the case of `CCC[CH2][Sn]1([CH2]CCC)[O]C(=O)c2cccc([N+](=O)[O-])c2C(=O)[O]1`, the growth is reported as -83.4% (active). Molecule `CC(C)N=C(NC(C)C)N1CC1` has a growth of 111%. Work on `ClCCN(CCCl)c1ccc(/C=C\c2ccnc3ccccc23)cc1` yielded a growth of 75.7%. For `C=CCN1C(=O)C(CC)(CCC(C)C)C(=O)NC1=S` (stereo not given), the growth was 101%. `O=C1C=CC(=O)C2C1C1(Cl)C(Cl)=C(Cl)C2(Cl)C1(Cl)Cl` (stereo not given) showed a growth of 67.3%. Work on `COc1ccc(OC)c(/C=C(/C)[N+](=O)[O-])c1` yielded a growth of 32.3%. With `C[C@]12CC[C@@H]3c4ccc(OC(=O)Cc5ccc(N(CCCl)CCCl)cc5)cc4CC[C@H]3[C@@H]1CC[C@@H]2OC(=O)Cc1ccc(N(CCCl)CCCl)cc1` the growth was 92.3%. For `CC[CH2][Pb]([CH2]CC)([CH2]CC)[O]C(=O)C(F)(F)F`, the growth was -79.3% (active). Molecule `C[C@@H]1CC[C@@H]2[C@@H]1[C@H](OC(=O)/C=C/C1CCCCC1)[C@]1(C3CCCCC3)C[C@@H](OC(=O)CO)[C@@]2(C)O1` has a growth of 31.2%. In the case of `Nc1ccc(N)c2c1Oc1ccccc1O2`, the growth is reported as 86.1%. `C#CC1(O)CCC2(C)C(CCC3C4CCC(=O)C4(C)CCC32)C1` (stereo not given) gave a growth of 101%. In the case of `CCCCNCCc1ccccn1`, the growth is reported as 112%. Molecule `CC(C)OC(=S)[S-].[Au+].c1ccc([PH+](c2ccccc2)c2ccccc2)cc1` has a growth of 16.7%. In the case of `O=C(CCl)NCNC(=O)CCl`, the growth is reported as 97.7%. In the case of `O=C(C(=O)N1CCCC1)c1cn(CCCCCn2cc(C(=O)C(=O)N3CCCC3)c3ccccc32)c2ccccc12`, the growth is reported as 82.3%. `CC(=O)C1CCC2C3CC=C4CC(OC(=O)Cc5ccc(N(CCCl)CCCl)cc5)CCC4(C)C3CCC12C` (stereo not given) gave a growth of 96.6%. Work on `Cc1cc(C)nc(C)c1.[Cl][Hg][Cl]` yielded a growth of 104%. In the case of `CC1COC(=O)C1` (stereo not given), the growth is reported as 98.4%. With `CC(CC(C#N)(c1ccccc1)c1ccccc1)N1CCOCC1` (stereo not given) the growth was 93.5%.
